Out of some 310,000 compounds screened, about 14,000 (4.5%) showed an effect of 50% or more. The effect is printed as a negative number. What follows is part of a selection rich in strong results, with near analogues and random picks from the rest.
The molecules below were run against human ether-à-go-go-related gene (hERG) potassium channel (human, UniProt Q12809) (assay: primary screen, population patch clamp on CHO cells stably expressing hERG; higher = less effect of the substance).
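Further: peak tail current of the secondary pulse compared with the same well before compound.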

Chain of human ether-à-go-go-related gene (hERG) potassium channel (Q12809 whole entry, looked up): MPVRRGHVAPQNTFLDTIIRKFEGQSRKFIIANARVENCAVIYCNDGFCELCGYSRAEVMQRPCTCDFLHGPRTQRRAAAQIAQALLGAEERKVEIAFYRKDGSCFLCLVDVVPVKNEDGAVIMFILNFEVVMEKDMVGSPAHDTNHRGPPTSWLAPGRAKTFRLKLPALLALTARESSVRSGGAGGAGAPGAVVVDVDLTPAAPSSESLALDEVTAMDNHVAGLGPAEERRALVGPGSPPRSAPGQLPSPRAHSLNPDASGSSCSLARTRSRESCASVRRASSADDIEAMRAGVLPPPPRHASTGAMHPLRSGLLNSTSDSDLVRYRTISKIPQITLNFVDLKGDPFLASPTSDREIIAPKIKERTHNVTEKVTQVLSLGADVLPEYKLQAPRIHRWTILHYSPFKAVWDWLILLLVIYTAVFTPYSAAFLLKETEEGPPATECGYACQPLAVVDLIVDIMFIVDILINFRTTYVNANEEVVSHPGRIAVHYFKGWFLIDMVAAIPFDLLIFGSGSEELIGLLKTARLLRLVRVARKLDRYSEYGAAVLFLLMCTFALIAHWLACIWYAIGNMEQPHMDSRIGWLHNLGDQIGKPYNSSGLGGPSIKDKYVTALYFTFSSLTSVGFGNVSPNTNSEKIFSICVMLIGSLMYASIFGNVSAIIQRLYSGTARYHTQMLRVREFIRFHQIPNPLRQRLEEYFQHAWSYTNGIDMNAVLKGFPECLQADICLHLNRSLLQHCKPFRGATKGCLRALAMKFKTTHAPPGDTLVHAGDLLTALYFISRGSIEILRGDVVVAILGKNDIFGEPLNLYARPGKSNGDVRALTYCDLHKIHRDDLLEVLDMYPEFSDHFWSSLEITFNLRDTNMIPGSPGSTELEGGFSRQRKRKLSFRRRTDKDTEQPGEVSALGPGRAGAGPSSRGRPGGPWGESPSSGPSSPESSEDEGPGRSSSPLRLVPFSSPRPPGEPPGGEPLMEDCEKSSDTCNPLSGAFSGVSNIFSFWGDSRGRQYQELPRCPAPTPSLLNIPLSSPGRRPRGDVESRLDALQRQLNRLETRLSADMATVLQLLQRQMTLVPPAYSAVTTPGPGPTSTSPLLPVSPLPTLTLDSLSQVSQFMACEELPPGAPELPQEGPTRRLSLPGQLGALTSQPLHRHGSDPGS

Row | Compound | hERG current change (%, negative = inhibition) at 10uM [%]
1 | COc1cc(CNCCc2ccccc2F)ccc1OCc1ccc(Cl)nc1.Cl | -49.5
2 | O=C(COc1ccccc1Cl)N1CCN(c2ccc([N+](=O)[O-])c(N3CCOCC3)c2)CC1 | -25.7
3 | CC1CCN(S(=O)(=O)c2ccc3ncn(CC(=O)N(C)C4CCCCC4)c(=O)c3c2)CC1 | -22.2
4 | CCCCNC(=O)CCn1nc(-c2ccc(Cl)cc2)ccc1=O | -23.4
5 | Oc1ccccc1C1=Nc2ccccc2N=C(c2ccco2)C1 | -12.7
6 | Cc1ccc(NC(=O)NCCN2CCN(C(=O)Nc3ccc(C)cc3)CC2)cc1 | -36.4
7 | CCOC(=O)c1cc(-c2ccc(F)cc2)n(CCC(=O)NC2CCN(Cc3ccccc3)CC2)c1C | -64.2
8 | CC(=O)c1cccc(NC(=O)CSc2n[nH]c(-c3ccncc3)n2)c1 | 10.5
9 | Cn1c(=O)c2c(nc(N3CCCCC3)n2C)n(C)c1=O | -21.5
10 | CC(C(=O)N1CCN(c2ccccc2)CC1)N1C(=O)C2CC=CCC2C1=O (stereo not shown) | 7.43
11 | O=C1NC(=O)C(=Cc2ccc3c(c2)OCO3)C(=O)N1 | 15.3
12 | COc1ccc([C@@H]2C[C@H]3CN(c4ccccc4)C(=O)[C@]34CCCN24)c(OC)c1OC | -78.3
13 | Cl.c1ccc(Nc2nc(N3CCOCC3)c3ccccc3n2)cc1 | -14.2
14 | CCCc1cc(=O)[nH]c(SCC(=O)N(CC)C2CCS(=O)(=O)C2)n1 (stereo not shown) | 13.2
15 | CCCc1cc(=O)oc2cc(OCC(=O)N3C[C@H]4C[C@@H](C3)c3cccc(=O)n3C4)c(Cl)cc12 | -14.7
16 | COc1ccc(CNC(=O)CN(Cc2ccccc2OC)C(=O)c2csnn2)cc1 | -29
17 | O=C(c1c(Cl)cccc1Cl)N1CCN(c2cccc3[nH]ccc23)CC1 | 22.3
18 | c1ccc(-c2cc(-c3ccccc3)[nH]n2)cc1 | 12.3
19 | Cc1nc(C(F)(F)F)nc(Nc2ccc(Br)cc2)c1C#N | 12.2
20 | Cn1c(NC(=O)c2cc(Br)ccc2Cl)cc(=O)n(C)c1=O | 1.62
21 | COc1ccc(OCC(=O)Nc2ccccc2C(=O)N2CCCC2)cc1 | -7.38
22 | Cc1cc(C)nc(N(C#N)Cc2ccccc2Cl)n1 | 4.48

Row | Compound | hERG current change (%, negative = inhibition) at 10uM [%]
23 | COc1cc(OC)c(C2=NOC(C(=O)NCc3cccnc3)C2)cc1Cl (stereo not shown) | 13
24 | Cn1c(=O)n(-c2cccc(Cl)c2)c(=O)n1C | 6.81
25 | CCOC(=O)COc1ccc(S(=O)(=O)N2CCN(c3ccccc3)CC2)cc1 | -39
26 | O=C(CCS(=O)(=O)c1ccc(Br)cc1)N1CCN(c2ccc(F)cc2)CC1 | -66.3
27 | CCCOC(=O)c1ccc(NC(=O)CC(C)(C)C)cc1 | -11.1
28 | Cc1ccc(NC(=O)CN(C)C(=O)CSc2nc3ccccc3o2)cc1 | -20.5
29 | Cc1ccc(C2(C(F)(F)F)NC(=O)N3CCCN=C3S2)cc1 (stereo not shown) | 16.5
30 | CCSc1nnc(NC(=O)c2cccnc2Cl)s1 | 16.3
31 | O=c1[nH]c2ccccc2cc1CN(Cc1cccnc1)S(=O)(=O)c1ccc(Cl)cc1 | -56.2
32 | COc1ccc(OCC(=O)Nc2cc(NC(=O)c3ccco3)ccc2OC)cc1 | 5.23
33 | CCOC(=O)C1(CCOc2ccccc2)CCN(Cc2ccc(OC)c(O)c2)CC1 | -82.2
34 | COc1ccc(CC(C)N2CCN(c3ccccc3)CC2)cc1OC (stereo not shown) | -64
35 | COc1cc2c(cc1OC)C(C)N(S(=O)(=O)c1ccc(C)cc1)CC2 (stereo not shown) | -15
36 | Cc1nn(C(C)C(=O)NCCCc2ccccc2)c(=O)c2nn(-c3ccccc3)c(C)c12 (stereo not shown) | -20
37 | CCOC(=O)N1CCN(C(=O)C(NS(=O)(=O)c2cccc3nsnc23)c2ccccc2)CC1 (stereo not shown) | -47.1
38 | CC(C)(C)OC(=O)N1CCC[C@H]1c1nnc(SCc2c(F)cccc2Cl)o1 | 2.16
39 | COc1ccc(CC(C)N2CCN(Cc3ccccc3)CC2)cc1OC (stereo not shown) | -33.1
40 | C=CCn1c(=O)c2ccccc2n2c(SCc3c(C(=O)OCC)oc4ccccc34)nnc12 | -56.1
41 | CCOC(=O)c1sc2c(c1C)c(=O)n(CCO)c(=O)n2Cc1ccccc1 | 4.88
42 | CC(=O)c1ccc(C(=O)NC2CCCN(Cc3ccc(Cl)cc3)C2)s1 (stereo not shown) | -66.4
43 | O=C(/C=C/c1ccc(F)cc1)NC(=S)N1CCCCC1c1cccnc1 (stereo not shown) | -68.1
